From PubChem
KB-3-1 cytotox = KB-3-1 parental cell cytotoxicity; KB-3-1 viability, CellTiter-Glo ATP luminescence, 72 h; Potency, µM (highest dose often 46.1 µM), actives largely listed as cytotoxic; 400,000 compounds, 1.4% hits; AID 1347075; also: % is scaled to controls: 0 for no effect and ±100 for the full control effect; nearly all actives have a fitted effect of over 60% in size
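Viability of parental KB-3-1 cells, measured by CellTiter-Glo luminescence, followed a 72 h incubation at 37 °C with pinned compounds in phenol-red-free DMEM containing 10% FBS.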
SW480 rereplic = inducers of DNA re-replication in SW480 colon cancer cells; AID 624297; Potency, µM (series often up to 46.1 µM), for inactives: top-dose re-replication activation, most hits filed as activators; 340,000 compounds, 1.8% hits; SW480 DNA re-replication, Hoechst DNA content imaging, 48 h; also: % of control where 0% means no effect; nearly all actives have a fitted effect of over 55% in size
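DNA re-replication was detected as more nuclei of elevated Hoechst intensity after 48 hr exposure to compound (23 nL pinned per well of 250 cells).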
KB-V1 MDR tox = kills drug-selected multidrug resistant KB-V1 cells; 400,000 compounds, 3.4% hits; AID 1347076; Potency, µM (top dose mostly 46.1 µM), hits mostly cytotoxic; KB-V1 MDR cells viability, CellTiter-Glo, 72 h; also: % is scaled to controls: 0 for no effect and ±100 for the full control effect; nearly all actives have a fitted effect of over 60% in size
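Compound-treated KB-V1 multidrug-resistant cells, 72 h, 37 degrees C; viability by CellTiter-Glo. Fitted qHTS curves give the values.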
MCF10A rerep = inducers of DNA re-replication in MCF 10A breast cells | AID 624296 | 350,000 compounds, 2.9% hits | Potency, µM (series often up to 46.1 µM), for inactives: at the highest dose activity, positive = re-replication, usual class: activators | MCF 10A DNA re-replication, Hoechst nuclear intensity, 48 h; also: % of control where 0% means no effect; nearly all actives have a fitted effect of over 50% in size
ELG1 repair inh = inhibitors of ELG1-dependent DNA repair in HEK293T cells; Potency, µM (highest dose often 46.1 µM), inactives show at the highest dose activity change, negative = inhibition, actives largely listed as inhibitors; AID 504467; HEK293T ELG1-luciferase reporter, luminescence, 16 h; DNA damage induced by 5-fluorouridine; 330,000 compounds, 2.3% hits; also: % is scaled to controls: 0 for no effect and ±100 for the full control effect; nearly all actives have a fitted effect of over 55% in size
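DMSO vehicle served as the neutral condition. Each well held 2,000 cells given 5-fluorouridine plus compound; after 16 hr at 37 °C/5% CO2, ONE-Glo was added and luciferase measured 30 min later.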
Active calls of the source: *; i = inactive; ? = inconclusive; . = no result given; [ ] = another dose, or the depositor's remark. Only some compounds are listed: those with a hit (about 8.1% of all), similar ones and a draw of the others. Calls follow the shape of the dose curve; as a rule, active = well fitted curve in the direction sought with a large enough effect; inconclusive = small, poorly fitted or top-dose-only effect, or another doubt; inactive = no such curve, though single readings can be large; an effect the other way counts as inactive or inconclusive. Potency is read from the fitted curve at half-maximal effect.

SMILES | KB-3-1 cytotox | SW480 rereplic | KB-V1 MDR tox | MCF10A rerep | ELG1 repair inh
COc1ccc(S(=O)(=O)c2c(Nc3ccc(F)cc3)sc(C(=O)c3ccc4c(c3)OCO4)c2N)cc1 | i | . | ? | . | .
COC(=O)c1cn(C)c2ccc(S(=O)(=O)N(C)C3CCCCC3)cc2c1=O | i | . | i | . | .
O=S(=O)(Nc1cc(Cl)ccc1-n1cncn1)c1cc(Br)ccc1Br | ? | -9% | i | ? | 23µM*
CN(C)S(=O)(=O)Oc1ccsc1C(=O)Nc1ccc(Cl)c(Cl)c1 | i | 10% | ? | ? | ?
COc1ccc(/C=N/Nc2cc(C)nc3ccccc23)cc1 | 15µM* | 4.1µM* | ? | 1.6µM* | -6%
O=C(NNC(=O)C1CC1)c1cc(=O)[nH]c2ccccc12 | i | 7% | i | 7% | -18%
C[C@@H]1CN([C@@H](C)CO)S(=O)(=O)c2ccc(Br)cc2O[C@H]1CN(C)C(=O)c1ccccc1 | i | . | ? | . | .
CCCSc1nnc(CNS(=O)(=O)c2ccc(C)cc2)n1C | i | 2% | i | 6% | 9%
CCOc1ccc(S(=O)(=O)NCc2ccncc2)cc1 | 0.82µM* | 0% | 0.65µM* | 7% | ?
COc1ccccc1C1=NC(c2ccccc2)CN1c1ccccc1 (stereo not given) | i | 6.5µM* | i | 5.2µM* | 1%
CCOC(=O)/C=C/C(=O)Nc1nccs1 | i | ? | i | 18µM* | 0%
O=C(Nc1cccc(-c2csc(Nc3cccc(C(F)(F)F)c3)n2)c1)c1ccccc1 | i | 17% | i | ? | 21µM*
CC(=O)c1cc(-c2ccccc2)n(CCC(=O)Nc2cc(C)cc(C)c2)c1C | i | . | i | . | .
Cc1nc(NC(=O)/C=C/c2ccccc2)sc1C(=O)Nc1ccc(Cl)cc1 | i | ? | i | 16µM* | -17%
Cc1nc(-c2ccccc2)cc(=O)[nH]1 | i | 1% | i | 8% | 1%
Cc1cccc(N/N=C(\C(N)=O)C2=NC(C)(C)Cc3ccccc32)c1 | 16µM* | 16% | 23µM* | 12µM* | -18%
CCOC(=O)c1ccc(Nc2nc(N3CCOCC3)nc(N3CCOCC3)n2)cc1 | i | ? | i | ? | ?
O=C(c1cn(-c2ccccc2)nc1-c1ccc(Br)cc1)N1CCOCC1 | i | 23µM* | ? | 5% | -16%
Cc1ccc2c(c1)N(C(=O)CCC(=O)NCc1cccs1)CCO2 | i | . | i | . | .
CCN(CC)c1ccc(/C=N/NC(=O)c2nnn(-c3nonc3N)c2CN(C)C2CCCCC2)cc1 | i | . | i | . | .
Cc1ccc(SCc2cc(=O)[nH]c(Nc3nc(C)c4ccc(C)cc4n3)n2)cc1 | i | -3% | i | 1% | 12%
Cc1cc(C(O)c2ncc(-c3ccccc3)[nH]2)ccc1F (stereo not given) | i | . | i | . | .
Cc1ccc(C(=O)N/C(=C/c2ccc(N(C)C)cc2)C(=O)NCC2CCCO2)cc1 (stereo not given) | i | -7% | i | 5% | -6%
Cc1ccc2c(CN3CCN(S(=O)(=O)c4ccc5c(c4)OCCO5)CC3)cc(=O)oc2c1C | i | 0% | i | ? | 15µM*
CC/C(C)=N/NC(=O)c1[nH]c2ccc(C)cc2c1-c1ccccc1 | i | ? | i | 12µM* | -4%
SMILES | KB-3-1 cytotox | SW480 rereplic | KB-V1 MDR tox | MCF10A rerep | ELG1 repair inh
COc1ccc2c(c1)CO[C@]21O[C@H](CCO)C[C@H](O)[C@H]1O | i | . | i | . | .
COc1c(C)cccc1C(=O)Nc1ccc(-c2nc3ccccc3s2)c(Cl)c1 | i | . | i | . | .
CCCOc1ccccc1C(=O)Nc1ccc(S(=O)(=O)N2CCN(C)CC2)cc1 | i | ? | i | ? | ?
COc1ccc(NC(=O)CN(C)C(=O)c2cc(-c3ccc(Cl)cc3)nc3ccccc23)cc1 | i | 9% | ? | 18µM* | ?
CC1=CC(=C(C#N)c2nc3ccccc3s2)C=C(C)N1CC1CCCO1 (stereo not given) | i | 23µM* | i | 13µM* | ?
N#CC1CC(c2ccc([N+](=O)[O-])cc2)=NN1c1ccc([N+](=O)[O-])cc1 (stereo not given) | i | ? | ? | 6.5µM* | -4%
FC(F)(F)c1ccc(/C=N/n2c(C3CCCCC3)n[nH]c2=S)cc1 | i | -8% | i | 23µM* | -5%
Cc1ccc(C2(C)NC(=O)N(CC(=O)NCCN3C(=O)S/C(=C\c4cccnc4)C3=O)C2=O)cc1 (stereo not given) | i | 5.8µM* | i | 40% | .
CC1CCCC(C)N1C(=O)c1cccc2c1-c1ccccc1/C2=N/O (stereo not given) | i | 1% | i | 1% | 21µM*
Cc1nc([N+](=O)[O-])cn1CC(O)c1ccc2c(c1)OCCCO2 (stereo not given) | i | . | i | . | .
CC(=O)Nc1cccc(-c2ccnc3c2CC(C)(C(=O)NCc2ccc(N(C)C)cc2)O3)c1 (stereo not given) | 10µM* | . | ? | . | .
Cc1cccc(NC(=O)CCC(=O)N/N=C/c2ccc(O)cc2O)c1 | i | 6.5µM* | i | ? | -20%
Cc1nc2cc(-c3cccc(F)c3)nn2c(C)c1CCC(=O)NC(C)CCc1ccco1 (stereo not given) | i | -4% | i | 1% | ?
CCCCn1nc(C(=O)NCc2ccccc2CN2CCCC2)c2ccccc2c1=O | i | -2% | i | 1% | -15%
CC(C(=O)Nc1ccccc1)n1nnc2sc3c(c2c1=O)CCCC3 (stereo not given) | i | . | i | . | .
CCOC(=O)c1c(-c2ccccc2)csc1NC(=O)/C(C#N)=C/c1ccc(O)c(OC)c1 | i | ? | i | 21µM* | ?
CS(=O)(=O)Nc1cccc(S(=O)(=O)N2CCN(C(=O)c3ccccc3)CC2)c1 | i | 2% | i | -4% | 1%
COC(=O)CC1(C(=O)OC)Oc2ccc(Br)cc2C(=O)N1c1ccc(Br)cc1Cl (stereo not given) | ? | ? | 18µM* | ? | 23µM*
Cc1ccc(S(=O)(=O)NC(=O)C2(C)CCN2C(=O)Cc2ccc(Cl)cc2Cl)cc1 (stereo not given) | i | . | i | . | .
CC(=O)c1c(C)[nH]c(C(=O)NC2CCSc3ccccc32)c1C (stereo not given) | i | 13% | i | 19% | 5.8µM*
COc1cc2nc(N3CCN(C(=O)[C@@H]4COc5ccccc5O4)CC3)nc(N)c2cc1OC | . | 0% | . | 23% | .
